{"source": "paper PMC4552634", "about": "“A New Set of Chemical Starting Points with Plasmodium falciparum Transmission-Blocking Potential for Antimalarial Drug Discovery” (PLoS ONE, 2015)", "note": "About 3,200 (25%) of roughly 13,000 compounds showed an effect of 50% or more. The list shows a part of the results."}
{"tested_on": "P. falciparum stage V gametocytes", "set-up": "BacTiter-Glo ATP luminescence viability of purified stage V gametocytes in 384-well plates, per cent inhibition versus DMSO", "conditions": "48 h, 5 µM; inhibitor", "units": {"% Inhibition": "%"}}
{"smiles": "O=C(Nc1cccc(-c2ccc(-c3nc4ccccc4[nH]3)s2)c1)c1ccncc1", "note": "[TCMDC-136956]", "% Inhibition": 6.685}
{"smiles": "CCc1c[nH]c2c(N(c3ccccc3)S(C)(=O)=O)cc(C(=O)N[C@@H](Cc3ccccc3)[C@H](O)CNCc3cccc(C(F)(F)F)c3)cc12", "note": "[TCMDC-135318]", "% Inhibition": 91.8}
{"smiles": "CC(Cc1ccc(NC(=O)c2ccc(CNCc3ccccc3)cc2)cc1)N(CCc1cccc(Cl)c1)C(=O)OC(C)(C)C", "note": "(stereo not drawn) [TCMDC-139859]", "% Inhibition": -24.54}
{"smiles": "CCOc1c(CNCCCNc2cc(=O)c3ccccc3[nH]2)cc(I)cc1C(C)(C)C", "note": "[TCMDC-140132]", "% Inhibition": -43.73}
{"smiles": "CCCc1cc(C)ccc1OCCCON1C(N)=NC(N)=NC1(C)C", "note": "[TCMDC-131320]", "% Inhibition": 40.89}
{"smiles": "CC(C)(C)c1ccc(N2C(N)=NC(N)=NC2(C)C)cc1", "note": "[TCMDC-137713]", "% Inhibition": 2.693}
{"smiles": "COc1cc2c(cc1OC)CN(CCc1ccc(NC(=O)c3cc4cc(OC(F)(F)F)ccc4[nH]3)cc1)CC2", "note": "[TCMDC-138250]", "% Inhibition": 36.42}
{"smiles": "CC(C)c1ccc(C=CC(=O)N2CCC(CCN3CCC(c4c[nH]c5ccccc45)CC3)CC2)cc1", "note": "[TCMDC-139942]", "% Inhibition": 110.7}
{"smiles": "CC(C)(C)c1ccc2nc(-c3ccc(C(=O)NCCCc4ccccc4)cc3)[nH]c2c1", "note": "[TCMDC-140453]", "% Inhibition": 68.75}
{"smiles": "COc1cc(O)c2c(=O)c(OC)c(-c3cccc(Cl)c3OC3O[C@H](CO)[C@@H](O)[C@H](O)[C@H]3O)oc2c1OC", "note": "(stereo partly drawn) [TCMDC-131699]", "% Inhibition": 3.846}
{"smiles": "O=[N+]([O-])c1ccc(-c2nc3cc(C4=NC5CCCCC5N4)ccc3[nH]2)cc1", "note": "(stereo not shown) [TCMDC-137220]", "% Inhibition": 5.239}
{"smiles": "CCOC(=O)c1cn(CC)c2cc(N3CCCCC3)c(F)cc2c1=O", "note": "[TCMDC-124156]", "% Inhibition": 35.74}
{"smiles": "COc1ccc(CC(C)CON2C(N)=NC(N)=NC2(C)C)cc1", "note": "(stereo not shown) [TCMDC-131722]", "% Inhibition": 5.106}
{"smiles": "Cc1nc2nc(N)nc(N)c2c(C)c1Cc1ccc(C(F)(F)F)cc1", "note": "[TCMDC-137656]", "% Inhibition": -0.8923}
{"smiles": "O=C1CCCN1CCCNCc1ccc(-c2cccc(-c3nc4ccc(F)cc4[nH]3)c2)cc1", "note": "[TCMDC-132750]", "% Inhibition": -14.96}
{"smiles": "COCCOc1cc(C)c(C2CCN(CCCCNC(=O)c3ccc(NC(=O)c4ccc(Cl)cc4)cc3)CC2)cc1C", "note": "[TCMDC-138344]", "% Inhibition": 7.769}
{"smiles": "CCn1nc(C(=O)NC2CCOc3ccccc32)c2ccccc2c1=O", "note": "(stereo not drawn) [TCMDC-124816]", "% Inhibition": 60.74}
{"smiles": "CC(NCCC1CCC(NC(=O)N[C@H](C)C(O)(c2ccccc2)c2ccccc2)CC1)c1cccc2ccccc12", "note": "(stereo partly shown) [TCMDC-136378]", "% Inhibition": 64.1}
{"smiles": "COc1ccc(-c2ccc(NC(=O)c3ccc(Cl)cc3)cc2)cc1CN1CCN(C)CC1", "note": "[TCMDC-132512]", "% Inhibition": 92.99}
{"smiles": "CC(C)CCn1c(Sc2ccc([N+](=O)[O-])cc2C(F)(F)F)nnc1-c1ccccc1Cl", "note": "[TCMDC-135484]", "% Inhibition": 10.18}
{"smiles": "Cc1cc(Oc2ccc(-n3ccnc3)cc2)nc(N2CCN(CCCN3CCCC3)CC2)n1", "note": "[TCMDC-132208]", "% Inhibition": 34.43}
{"smiles": "NC1CCCN(Cc2cccc(-c3cccc(-c4nc5ccccc5[nH]4)c3)c2)C1", "note": "(stereo not shown) [TCMDC-133877]", "% Inhibition": 56.31}
{"smiles": "CC(C)c1cc(C(=O)N[C@@H](Cc2ccccc2)[C@H](O)CNC2CCCCC2)cc(N2CCCC2=O)c1", "note": "[TCMDC-138861]", "% Inhibition": 41.96}
{"smiles": "O=C(Nc1cccc(CN2CCCN(Cc3ccc(O)cc3)CC2)c1)c1cc2ccccc2s1", "note": "[TCMDC-141878]", "% Inhibition": 32.43}
{"smiles": "COc1cc2ncnc(Nc3ccc(OCc4ccccc4Br)c(OC)c3)c2cc1OC", "note": "[TCMDC-131915]", "% Inhibition": -3.642}
{"smiles": "CC(C)NCc1ccc(-c2ccc(NS(=O)(=O)c3cccc4cccnc34)cc2)cc1", "note": "[TCMDC-136476]", "% Inhibition": 32.43}
{"smiles": "CCCCCCN1CCC(NCc2ccc(C)cc2)CC1", "note": "[TCMDC-141667]", "% Inhibition": -37.31}
{"smiles": "Cc1cccc2nc(-c3ccc(-c4cccc(CNCc5ccc(CN)cc5)c4)s3)[nH]c12.O=C(O)C(F)(F)F", "note": "[TCMDC-132812]", "% Inhibition": 115.3}
{"smiles": "Cc1noc(-c2ccccc2)c1CN1CCCC2(CC(C(=O)NCc3cccc(F)c3F)=NO2)C1", "note": "(stereo not shown) [TCMDC-136606]", "% Inhibition": -21.45}
{"smiles": "O=C(NC1CCC(CCN2Cc3cccc(F)c3C2)CC1)c1cccc(-c2cccnc2)c1", "note": "(stereo not shown) [TCMDC-139623]", "% Inhibition": -21.05}
{"smiles": "CN(CCO)Cc1ccc(-c2ccc(NS(=O)(=O)c3cccc4cccnc34)cc2)cc1", "note": "[TCMDC-136473]", "% Inhibition": -2.439}
{"smiles": "CCCCOc1c(CNCCCCCCNCc2ccc3ccccc3c2OCCCC)ccc2ccccc12", "note": "[TCMDC-137975]", "% Inhibition": 107.4}
{"smiles": "CCCCCCN=C(N)c1ccc(OCCCCCOc2ccc(C(N)=NCCCCCC)cc2)cc1", "note": "[TCMDC-137619]", "% Inhibition": 113.3}
{"smiles": "CC(CN(C)C)C(=O)Nc1ccc(-c2csc(-c3nc4ccccc4[nH]3)c2)cc1", "note": "(stereo not shown) [TCMDC-132390]", "% Inhibition": 44.44}
{"smiles": "O=C(/C=C/c1ccc(Cl)c(Cl)c1)NCCCCCN1CCC(NC(=O)Nc2ccc(Cl)c(C(F)(F)F)c2)CC1", "note": "[TCMDC-135730]", "% Inhibition": 1.176}
{"smiles": "Nc1nc(N)c2c(ccc3c2ccn3Cc2ccc(-c3ccccc3)cc2)n1", "note": "[TCMDC-137813]", "% Inhibition": 115.8}
{"smiles": "c1cncc(-c2cccc(CNc3nccc(Nc4ccc(OCCN5CCOCC5)cc4)n3)c2)c1", "note": "[TCMDC-134667]", "% Inhibition": 2.743}
{"smiles": "Clc1ccc(-c2cnc3ccc(NCCc4cccnc4)nn23)cc1", "note": "[TCMDC-136680]", "% Inhibition": -25.41}
{"smiles": "O=C(CN1CCC2(CCC1=O)CC(=O)c1ccccc1O2)NCCN1CCOCC1", "note": "(stereo not shown) [TCMDC-133148]", "% Inhibition": 11.41}
{"smiles": "Cc1c(-c2cccc(C(C)(C)NCCCN3CCCCC3)c2)cnc(N)c1C", "note": "[TCMDC-138284]", "% Inhibition": 76.27}
{"smiles": "C[C@@H](Oc1cc(-n2cnc3cc(SCCN4CCN(C)CC4)ccc32)sc1C(N)=O)c1ccccc1Cl", "note": "[TCMDC-135452]", "% Inhibition": 29.32}
{"smiles": "CC(C)c1ccc(NC(=O)c2ccc(CN3CCCN(Cc4cccc(O)c4)CC3)cc2)cc1", "note": "[TCMDC-136419]", "% Inhibition": -24.98}
{"smiles": "Cc1cccc2[nH]c(-c3ccc(-c4cccc(NC(=O)c5cnn6cccnc56)c4)cc3)nc12", "note": "[TCMDC-136865]", "% Inhibition": 23.94}
{"smiles": "CN1CCN(Cc2cc3cc(NC(=O)/C=C/c4cccc(Cl)c4)ccc3s2)CC1", "note": "[TCMDC-135630]", "% Inhibition": -63.97}
{"smiles": "O=C(NCc1ccc(F)cc1)Nc1cccc(-c2ccc(-c3nc4ccccc4[nH]3)cc2)c1", "note": "[TCMDC-133300]", "% Inhibition": 7.874}
{"smiles": "CCCCCCN1CCCN(Cc2ccc(C(=O)Nc3cccc(CC)c3)cc2)CC1", "note": "[TCMDC-136412]", "% Inhibition": -23.63}
{"smiles": "CCN1CCCC(CNC(=O)/C(=C/C=C/c2cc3cc(Cl)c(Cl)cc3[nH]2)OC)C1", "note": "(stereo not drawn) [TCMDC-139380]", "% Inhibition": -27.83}
{"smiles": "Cn1cncc1C(=O)Nc1cccc(-c2ccc(-c3nc4ccc(F)cc4[nH]3)cc2)c1", "note": "[TCMDC-137059]", "% Inhibition": -26.92}
{"smiles": "O=C(/C=C/c1ccc(Cl)c(Cl)c1)NCCCCCN1CCC(NC(=O)Nc2ccc(Cl)cc2Cl)CC1", "note": "[TCMDC-135729]", "% Inhibition": -21.32}
{"smiles": "O=C(Nc1ccc(OC2CCN(Cc3ccsc3)CC2)c(Cl)c1)c1cccs1", "note": "[TCMDC-133740]", "% Inhibition": -2.262}
{"smiles": "CCN(CC)CCN(Cc1ccc(-c2ccc(C(F)(F)F)cc2)cc1)C(=O)Cn1c(CCc2ccc(F)cc2)nc(=O)c2ccccc21", "note": "[TCMDC-140943]", "% Inhibition": 79.23}
{"smiles": "O=C(Nc1cccc(CN2CCCN(Cc3ccc(O)cc3)CC2)c1)c1cccc(C(F)(F)F)c1", "note": "[TCMDC-141836]", "% Inhibition": -28.76}
{"smiles": "CCn1ncc(Cl)c1CN(C)S(=O)(=O)c1ccc(Br)cc1", "note": "[TCMDC-124902]", "% Inhibition": 30.97}
{"smiles": "O=C(Cc1cccc(Cl)c1)Nc1ccc(N2CCC(NCc3ccc4ncccc4c3)CC2)cc1", "note": "[TCMDC-124660]", "% Inhibition": 24.81}
{"smiles": "Cc1ccc(-n2nc(C)c3c2NC(=O)CSC3c2ccsc2)cc1", "note": "(stereo not shown) [TCMDC-124763]", "% Inhibition": 18.54}
{"smiles": "Cc1ccc(Sc2ccc(NC(=O)CN3CCN(C(=O)c4ccco4)CC3)cc2)cc1C", "note": "[TCMDC-124861]", "% Inhibition": 2.666}
{"smiles": "O=C(Nc1ccc(Cl)cc1)N[C@H]1CCN(Cc2ccc(OCCCN3CCCCC3)cc2)C1", "note": "[TCMDC-141787]", "% Inhibition": 90.53}
{"smiles": "O=C(NC1CCN(Cc2ccccc2)CC1)c1ccc(-c2nc3cc(F)c(F)cc3[nH]2)s1", "note": "[TCMDC-140452]", "% Inhibition": 7.821}
{"smiles": "O=C1COc2ccc3ccccc3c21", "note": "[TCMDC-123508]", "% Inhibition": 4.476}
{"smiles": "Cc1cc(N[C@@H](Cc2ccccc2)C(=O)Nc2ccccc2)nc(NCCc2cccs2)n1", "note": "[TCMDC-134814]", "% Inhibition": 131.2}
{"smiles": "O=C(NCCCCNCC(Cc1cccc(O)c1)c1ccccc1)c1ccc(NC(=O)c2ccc(Cl)cc2)cc1", "note": "(stereo not shown) [TCMDC-138563]", "% Inhibition": -50.17}
{"smiles": "Cc1cc2c(cc1C(F)(F)F)N(C(=O)Nc1ccc(C(=O)NC3CCN(Cc4ccccc4)C3)cc1)CC2", "note": "(stereo not shown) [TCMDC-139871]", "% Inhibition": 23.78}
{"smiles": "CC(C)Cn1c(N)cc(=O)n(C)c1=O", "note": "[TCMDC-123470]", "% Inhibition": 3.426}
{"smiles": "O=C(Nc1ccccc1)OCCOc1ccc(CC2SC(=O)NC2=O)cc1", "note": "(stereo not shown) [TCMDC-131642]", "% Inhibition": 13.3}
